Compounds with a hit are over-represented: about 3.6% of the library has one in this group of screens.
mHTT CaM bind – disrupts binding of mutant huntingtin to calmodulin; AlphaScreen His-mHTT/GST-CaM binding, luminescence; inhibition, % at 15 µM; hit rate 3.6% among 190,000;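 note: 0% = both proteins with DMSO and 100% = one protein alone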
Pf apPOL block – Pf-apPOL DNA polymerase inhibition; Recombinant Pf-apPOL, molecular beacon fluorescence, 1.5 h; inhibition, % at 10 µM; hit rate 0.25% among 210,000
* hit, by the source's call. Cut-off read from the data, not from the text of the source: active = inhibition above about 50%; inactive = the rest.

For COCCN1COc2ccc3c(=O)c(Oc4cccc(OC)c4)c(C(F)(F)F)oc3c2C1 the results were mHTT CaM bind 4 and Pf apPOL block 3.
`COc1ccccc1NC(=O)N1CCCC2(C1)Nc1ccccc1NC2=NC(C)(C)C` (centres undefined) gave mHTT CaM bind 67* and Pf apPOL block -4.
Cc1ccc(C2C(C#N)=C(N)Oc3c2sc2ccccc32)o1 (centres undefined) was read as mHTT CaM bind 86* and Pf apPOL block 7.
For COc1cc(C(CCN2CCCC2)c2c(OC)cc(OC)c3ccc(=O)oc23)cc(OC)c1OC (centres undefined) the results were mHTT CaM bind 8 and Pf apPOL block -3.
For CC(C)Cn1cc2c3c(cccc31)CN(C(=O)c1ccncc1)CC2 the results were mHTT CaM bind 55* and Pf apPOL block -1.
Screening Cn1cc(S(=O)(=O)Nc2ccc(F)cc2Cl)c2cccnc21 returned mHTT CaM bind 69* and Pf apPOL block 93*.
Screening COc1cccc(CN2CCc3c(cc(C(=O)NC(C)C)n3C)C2)c1 returned mHTT CaM bind 34 and Pf apPOL block 2.
Screening Cc1cccc2c(=O)n(C3CCN(S(=O)(=O)c4ccc(F)c(F)c4)CC3)cnc12 returned mHTT CaM bind -7 and Pf apPOL block 1.
For Cc1cc(=O)n(CC(=O)Nc2ccc(Cl)cc2)c(N2CCCC2)n1 the results were mHTT CaM bind 58* and Pf apPOL block -1.
Screening COCC(=O)N1CCCC(C)(C(=O)NCc2cccc(F)c2)C1 (centres undefined) returned mHTT CaM bind -9 and Pf apPOL block -2.
For COc1ccc(C(C#N)N2N=C(C)CC2c2ccccc2)cc1OC (centres undefined) the results were mHTT CaM bind 5 and Pf apPOL block 5.
For CCC(Sc1nc2ccccc2o1)C(=O)Nc1ccc(Cl)cn1 (centres undefined) the results were mHTT CaM bind -16 and Pf apPOL block -2.
`Cc1ccc(NC(=O)CSc2nnc3c(n2)[nH]c2ccccc23)cc1Cl` gave mHTT CaM bind 53* and Pf apPOL block 3.
`CCOC(=O)N1CCc2c(sc(NC(=O)c3ccnn3C(C)C)c2C#N)C1` gave mHTT CaM bind -2 and Pf apPOL block -15.
For CCOc1ccccc1/C=C1\C(=O)Nc2ccc(Cl)cc21 the results were mHTT CaM bind 64* and Pf apPOL block 6.
For NC(N)=NCC12CC3CCC(CC(C3)C1)C2 the results were mHTT CaM bind -2 and Pf apPOL block 4.
N#C/C(=C\C=C\c1ccco1)c1nc2ccccc2s1 was read as mHTT CaM bind 76* and Pf apPOL block -10.
Screening CC(=O)N(C(C)=O)c1ncc2c([nH]c3ccccc32)c1C#N returned mHTT CaM bind 83* and Pf apPOL block -3.
Screening CSc1ccc(/C=C2\C(=O)Nc3ccc(Br)cc32)cc1 returned mHTT CaM bind 39 and Pf apPOL block 3.
`COc1cccc(C2CC(c3ccc(C)c(C)c3)=NC3(CCN(C(C)=O)CC3)N2)c1O` (centres undefined) gave mHTT CaM bind 39 and Pf apPOL block 1.
`CC(=O)c1cccc(NC(=O)C2Oc3ccc(C)cc3NC2=O)c1` (centres undefined) gave mHTT CaM bind 44 and Pf apPOL block 1.
`O=S(=O)(NCc1cccnc1)c1ccc2[nH]c3c(c2c1)CCCC3` gave mHTT CaM bind 22 and Pf apPOL block -3.
Screening O=C(Nc1nc2ccccc2s1)C1CC(=O)N(CCc2c[nH]c3ccc(Cl)cc23)C1 (centres undefined) returned mHTT CaM bind 100* and Pf apPOL block -2.
For C1=CN2CCN=C2C(N2CCSCC2)=N1 the results were mHTT CaM bind 0 and Pf apPOL block -42.
For O=C(NCc1csc(-c2cccs2)n1)C1CCCN1C(=O)NCc1ccccc1 (centres undefined) the results were mHTT CaM bind 3 and Pf apPOL block -9.
Screening O=C(NCc1cc(-c2ccco2)on1)c1ccc(F)c(F)c1 returned mHTT CaM bind -4 and Pf apPOL block 1.
For Cc1cc2c(c(C)c1Cl)CN(Cc1ccc3c(c1)OCO3)CO2 the results were mHTT CaM bind 6 and Pf apPOL block -12.
`CC1CCC2(CC1)OCC(C(=O)NC1CCN(C)CC1)N2C(=O)C1CCCC1` (centres undefined) gave mHTT CaM bind -4 and Pf apPOL block -6.
`CCc1ccc(CNC(=O)C(=O)Nc2ccc3c(c2)OCO3)cc1` gave mHTT CaM bind 5 and Pf apPOL block -7.
CC1=NN(c2ccccc2)C(=O)C1N=Nc1ccc([N+](=O)[O-])cc1 (centres undefined) was read as Pf apPOL block -4.
Screening CCCCNC(=O)CSc1nc2cc(OC)c(OC)cc2c(=O)n1Cc1ccc(Cl)cc1 returned mHTT CaM bind -3 and Pf apPOL block 1.
Screening O=c1cc(-c2ccccc2Cl)oc2ccc([N+](=O)[O-])c(O)c12 returned mHTT CaM bind 5 and Pf apPOL block -5.
For O=C(CC(=O)c1ccccc1O)c1cccc(F)c1 the results were mHTT CaM bind 57* and Pf apPOL block 2.
Screening Cn1ccc2c(-c3cccc4ccccc34)cc3c(c21)C1CCC3O1 (centres undefined) returned mHTT CaM bind 30 and Pf apPOL block -2.
Screening Nc1c(S(=O)(=O)O)cc(Nc2ccccc2)c2c1C(=O)c1ccccc1C2=O returned mHTT CaM bind 98* and Pf apPOL block -10.
For CCOc1ccc(NC(=O)C2CCN(c3cc(=O)n(C)c(=O)n3CC)CC2)cc1 the results were mHTT CaM bind 61* and Pf apPOL block -2.
Screening CCCCCCNC(=O)N1C/C=C\C(c2ccc(OC)cc2)N(Cc2ccc(F)cc2)C(=O)C1 (centres undefined) returned mHTT CaM bind 48 and Pf apPOL block -4.
For Cc1cc(-c2cc(Cl)ccc2O)n[nH]1 the results were mHTT CaM bind 6 and Pf apPOL block -4.
Screening CC1(Cn2nnc([N+](=O)[O-])n2)Nc2ccccc2C(=O)N1c1ccccc1 (centres undefined) returned mHTT CaM bind 0 and Pf apPOL block 1.
c1ccc(Oc2nc(N3CCCCC3)nc3c2CN(Cc2cccnc2)CC3)cc1 was read as mHTT CaM bind 53* and Pf apPOL block -2.
Screening COc1ccccc1NC(=O)N1CCC2(CC1)Nc1cc(F)ccc1-n1cccc12 returned mHTT CaM bind 57* and Pf apPOL block -9.
`N#Cc1c(N)nc(SCc2ccccc2)c(C#N)c1-c1ccccc1` gave mHTT CaM bind 2 and Pf apPOL block -2.
For Cc1ccccc1CSc1nc2c(cnn2-c2ccccc2)c(=O)[nH]1 the results were mHTT CaM bind -1 and Pf apPOL block -1.
For N#CC1=C(S)NC(=O)C([n+]2ccccc2)C1c1ccc(F)c(Br)c1 (centres undefined) the results were mHTT CaM bind 33 and Pf apPOL block -1.
For COc1ccc(-c2noc(C3CCCN3C(=O)Nc3ccc(F)cc3F)n2)cc1 (centres undefined) the results were mHTT CaM bind 0 and Pf apPOL block -1.
For Cc1cccc(-c2nc(C3CCN(C(=O)COc4ccc(Cl)cc4)CC3)no2)c1 the results were mHTT CaM bind 80* and Pf apPOL block -1.
`CCCCN(C)C(=O)C1CCN(c2cnn(CCC)c(=O)c2)CC1` gave mHTT CaM bind 1 and Pf apPOL block -2.
For Cc1ccc(N2C(=O)NC3CC2(C)Oc2ccc(Br)cc23)cc1C (centres undefined) the results were mHTT CaM bind 36 and Pf apPOL block -2.
Screening COc1ccc(C2CC(=O)Oc3c(C(CCN4CCCC(C)C4)c4ccc(N(C)C)cc4)c(OC)cc(OC)c32)cc1 (centres undefined) returned mHTT CaM bind 101* and Pf apPOL block -6.
Screening COc1cc(NCc2ccc3c(c2)Cc2ccccc2-3)cc(OC)c1OC returned mHTT CaM bind 59* and Pf apPOL block 6.
